Source: PubChem BioAssay (National Center for Advancing Translational Sciences (NCATS))
D1 ag: human D1 receptor agonism; hit rate 1% among 360,000; HEK293 T-REx D1 cells, calcium flux, agonist mode; P21728; activation, % at 2 µM; in the data active = activation above about 30%
Target sequence (P21728 whole entry, looked up): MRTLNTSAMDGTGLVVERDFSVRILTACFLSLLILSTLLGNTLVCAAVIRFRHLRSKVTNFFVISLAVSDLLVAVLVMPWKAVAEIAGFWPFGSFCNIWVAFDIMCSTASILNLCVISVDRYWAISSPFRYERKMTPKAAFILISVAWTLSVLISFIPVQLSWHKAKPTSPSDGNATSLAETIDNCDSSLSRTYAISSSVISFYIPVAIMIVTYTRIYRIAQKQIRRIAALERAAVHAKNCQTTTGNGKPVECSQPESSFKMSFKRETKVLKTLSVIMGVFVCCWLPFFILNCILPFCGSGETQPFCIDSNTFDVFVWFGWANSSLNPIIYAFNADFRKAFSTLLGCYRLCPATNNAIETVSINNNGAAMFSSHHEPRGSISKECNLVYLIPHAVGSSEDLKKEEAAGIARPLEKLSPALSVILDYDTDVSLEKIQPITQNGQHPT
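Tetracycline-induced HEK293 TREx D1 cells, force-coupled to calcium signalling, were dye-loaded with a no-wash calcium kit. Compound was pin-added after a 10 s baseline. Fluorescence was read kinetically at 1 cycle/s for 180 s, with calcium rises flagged as agonism.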
D1 antag: human D1 dopamine receptor antagonism. P21728. HEK293 TREx D1 cells, calcium flux, dopamine EC80; hits give low values. activity change, negative = inhibition, % at 10 µM. hit rate 3.2% among 360,000; in the data active = activity change below about -30%
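Using tetracycline-induced force-coupled D1 Hek293 cells and a calcium dye, signals were followed for 180 s after compound, then for 180 s after EC80 dopamine, to detect inhibitors.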
D1 PAM: human D1 dopamine receptor positive modulation; P21728; hit rate 0.036% among 360,000; HEK293 TREx D1 cells, calcium flux, dopamine EC20 potentiation; potentiation, % at 10 µM; in the data active = potentiation above about 30%
D3 antag: antagonists of human D3 dopamine receptor; P35462; D3R cells, DiscoveRx beta-arrestin luminescence, antagonist mode; hits give low values; max response, negative = inhibition, %; hit rate 2.5% among 360,000; in the data active = max response below about -50%
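Cells plated overnight at 1500 cells/well, then exposed to library compounds with dopamine controls for 90 minutes at 37 degrees C. DiscoveRx reagent added for 30–60 minutes at room temperature; luminescence read, quantitative HTS format.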
D3 ag: activates the human D3 dopamine receptor; P35462; D3R DiscoveRx beta-arrestin cells, luminescence, 90 min; max activation, %; hit rate 0.58% among 410,000; AID 652048; in the data active = max activation above about 30%
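Agonist mode: compounds and dopamine controls were applied to plated cells for 90 min at 37 degrees C after an overnight attachment at 1500 cells/well. Luminescent read-out followed 30 - 60 minutes at room temperature with DiscoveRx detection reagent.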
Hits are given with their value; ! = repeats disagree. Only some compounds are listed: those with a hit (about 6% of all), similar ones and a draw of the others.

What do the screens show for `CCCCOc1ccc(-c2nc(/C=N/c3nccs3)c(O)o2)cc1`?
D1 ag: inactive; D1 antag: inactive; D1 PAM: inactive; D3 antag: inactive; D3 ag: inactive

Results for Cc1ccc(-c2nc3ccccc3nc2-c2ccccc2)cc1 ?
D1 ag: inactive; D1 antag: inactive; D1 PAM: inactive; D3 antag: inactive; D3 ag: inactive

How did Cc1cc(C)c2c(=O)n(CC(=O)Nc3ccc(Cl)cc3)sc2n1 do in these assays?
D1 ag: inactive; D1 antag: -39; D1 PAM: inactive; D3 antag: inconclusive; D3 ag: inactive

What do the screens show for `O=C(N/N=C/c1ccc(Cl)c([N+](=O)[O-])c1)c1cc(-c2ccc3c4c(cccc24)CC3)n[nH]1`?
D1 ag: inactive; D1 antag: inactive; D1 PAM: inactive; D3 antag: -58; D3 ag: inactive

What do the screens show for `CCN1CCCC1CNC(=O)c1cc2c(-c3ccc(Cl)cc3)nn(C)c2s1` (configuration not stated)?
D1 ag: inactive; D1 antag: inactive; D1 PAM: inactive; D3 antag: inconclusive; D3 ag: inactive

What do the screens show for `CCCc1nnc(NC(=O)Cc2coc3ccc(C)cc23)s1`?
D1 ag: inactive; D1 antag: inactive; D1 PAM: inactive; D3 ag: inactive

How did Oc1c(C(c2ccccc2F)N2CCOCC2)sc2nc(-c3ccco3)nn12 (configuration not stated) do in these assays?
D1 ag: inactive; D1 PAM: inactive; D3 ag: inactive

What do the screens show for `Cc1ccc(-c2csc(N(CCCN(C)C)C(=O)c3ccco3)n2)cc1`?
D1 ag: inactive; D1 antag: inactive; D1 PAM: inactive; D3 antag: inconclusive; D3 ag: inactive

Results for CCN(C(=O)Cn1c(=O)n(Cc2ccc3c(c2)OCO3)c(=O)c2ccc(C(=O)NC3CCCCC3)cc21)c1cccc(C)c1 ?
D1 ag: inactive; D1 antag: -54; D1 PAM: inactive; D3 ag: inactive

Results for CCOC(=O)c1ccc(N2C(=O)c3[nH]nc(-c4ccc(C)cc4)c3C2c2cccc(F)c2)cc1 (configuration not stated) ?
D1 ag: inactive; D1 antag: inactive; D1 PAM: inactive; D3 ag: inactive

How did CCN1CCN(c2oc(-c3ccccc3C)nc2S(=O)(=O)c2ccccc2)CC1 do in these assays?
D1 ag: inactive; D1 antag: inactive; D1 PAM: inactive; D3 antag: -83; D3 ag: inactive

Results for CC(C)Oc1ccc(CNC(=O)C2CCN(c3nc4ccccc4nc3C(F)(F)F)CC2)cc1 ?
D1 ag: inactive; D1 antag: inactive; D1 PAM: inactive; D3 ag: inactive

How did CCCCCCCN(CC)CCCC(O)c1ccc(NS(C)(=O)=O)cc1 (configuration not stated) do in these assays?
D3 ag: inactive

How did CCOc1cc(S(=O)(=O)Nc2ncn[nH]2)ccc1Br do in these assays?
D1 ag: inactive; D1 antag: -51.8; D1 PAM: inactive; D3 antag: inactive; D3 ag: inactive

How did COc1ccccc1C(=O)N1CCC(C(=O)c2ccc(F)cc2)CC1 do in these assays?
D1 ag: inactive; D1 antag: -31.9; D1 PAM: inactive; D3 antag: -70.2; D3 ag: inactive

Results for COc1ccc(CCNC(=O)CCOc2ccc(C)cc2)cc1OC ?
D1 ag: inactive; D1 antag: inactive; D1 PAM: inactive; D3 antag: inactive; D3 ag: inactive

Results for CCCCC(=O)O[C@]1(C(=O)CO)[C@H](C)C[C@H]2[C@@H]3CCC4=CC(=O)C=C[C@]4(C)[C@@]3(F)[C@@H](O)C[C@@]21C ?
D3 ag: inactive

Results for CC1CCN(c2ccc(-c3nc(C(C)C)no3)cc2[N+](=O)[O-])CC1 ?
D1 ag: inactive; D1 antag: inactive; D1 PAM: inactive; D3 ag: inactive

Results for CCCCn1nnnc1C(C1CC1)N1CCN(C/C=C/c2ccccc2)CC1 (configuration not stated) ?
D3 antag: -136.6; D3 ag: inactive

What do the screens show for `O=C(NCCCNc1ccc(C(F)(F)F)cc1[N+](=O)[O-])c1cc(F)c(F)cc1Cl`?
D1 ag: inactive; D1 antag: -43; D1 PAM: inactive; D3 antag: inactive; D3 ag: inactive

Results for COc1ccc(NC(=O)CN2CCN(Cc3ccc(F)cc3)S2(=O)=O)cc1Cl ?
D1 ag: inactive; D1 antag: inactive; D1 PAM: inactive; D3 ag: inactive

Results for COc1cc2c(cc1OC)C(COc1ccc3c(C)cc(=O)oc3c1)N(C(=O)c1cccc(C)c1)CC2 (configuration not stated) ?
D1 ag: inactive; D1 antag: inactive; D1 PAM: inactive; D3 ag: inactive

What do the screens show for `CNc1sc(C(=O)c2ccccc2F)c(N)c1-c1nc2ccccc2s1`?
D1 ag: inactive; D1 antag: inactive; D1 PAM: inactive; D3 antag: -53; D3 ag: inactive

What do the screens show for `CC(=O)OCc1cc(=O)n2nc(C3CCCCC3)sc2n1`?
D1 ag: inactive; D1 antag: inactive; D1 PAM: inactive; D3 ag: inactive

Results for Cc1cc(C(=O)Nc2cccc([N+](=O)[O-])c2C)cs1 ?
D1 ag: inactive; D1 antag: inactive; D1 PAM: inactive; D3 antag: inactive; D3 ag: inactive

What do the screens show for `COC(=O)[C@]1(C)N[C@H](CN(C)C(=O)COc2ccccc2)[C@@H]2C(=O)N(C)C(=O)[C@@H]21`?
D3 antag: inactive; D3 ag: inactive

What do the screens show for `O=C(NCCn1ccc2ccccc21)c1cccc([N+](=O)[O-])c1`?
D1 ag: inactive; D1 antag: -37; D1 PAM: inactive; D3 antag: inactive; D3 ag: inactive

How did COc1cccc(OCc2cc(C(=O)N3CCC(c4ccncc4)CC3)no2)c1 do in these assays?
D1 ag: inactive; D1 antag: -36; D1 PAM: inactive; D3 antag: inactive; D3 ag: inactive

What do the screens show for `CCc1nnc(NC(=O)c2nc(S(=O)(=O)Cc3cccc(C)c3)ncc2Cl)s1`?
D1 ag: inactive; D1 antag: inactive; D1 PAM: inactive; D3 antag: -70; D3 ag: inactive

Results for CCSC1=C(C#N)C(c2ccc(F)cc2)CC(=O)N1 (configuration not stated) ?
D1 ag: inactive; D1 antag: -32.4; D1 PAM: inactive; D3 antag: inactive; D3 ag: inactive

Results for CN(C)c1ccc(CNC(=O)C2(C)Cc3c(-c4cccc(C(F)(F)F)c4)ccnc3O2)cc1 (configuration not stated) ?
D3 antag: -84; D3 ag: inactive

Results for O[C@@H](CNC[C@H](O)c1ccccc1)c1ccccc1 ?
D1 ag: inactive; D1 antag: inactive; D1 PAM: inactive; D3 antag: inactive; D3 ag: inactive

How did C[C@H](CO)N1C[C@H](C)[C@@H](CN(C)S(C)(=O)=O)Oc2ccc(NC(=O)C3CCCCC3)cc2C1=O do in these assays?
D3 antag: inactive; D3 ag: 52.3
